Laboratory results taken from PubChem BioAssay AID463075 (University of Pittsburgh Molecular Library Screening Center, 2010).
Several values for one entry are separate records, joined by “and”; a condition that tells them apart may be missing. Equal values may be shown once. Hit rate of the full screen: of about 220,000 compounds, about 150 (0.068%) were called active. This excerpt belongs to a sample that is enriched for actives. Values without a mark were called inactive.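 How the source made its calls: active means activation, meaning protection from cell death, of at least 50% relative to plate controls; inactive means activation below 50%.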

Experiment: rescue of FADD-deficient Jurkat cells from TNF-alpha death – single concentration, primary screen (AID 463075);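 further: necroptosis triggered by 40 ng/mL TNF-alpha added together with compound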
Settings: Jurkat FADD-/- TNF necroptosis rescue, ATP luminescence, 24 h; at 10 µM; stronger effect = higher value; 0 = TNF only, 100 = no-TNF cells

Row | SMILES | activation (protection from cell death)
1 | CCN(Cc1ccncc1)C(=O)c1cccc(S(=O)(=O)N2CCOCC2)c1 | 0.919%
2 | CCOC(=O)c1c(N)sc2c1CCCC2=O | -2.66%
3 | O=C(NCCCCCCCCCNC(=O)C(F)(F)F)C(F)(F)F | -0.812%
4 | CCCN=C1NC(=O)C(CC(=O)NCCc2ccc(OC)c(OC)c2)S1 (configuration not stated) | 1.06%
5 | COc1cccc(OCCCN2CCCCCC2)c1 | 1.03%
6 | CCOC(=O)C1=C(CC)Nc2ccccc2N=C1NC(=O)c1cccc(S(=O)(=O)N2CCCC2)c1 | -3.1%
7 | COc1ccc(S(=O)(=O)Nc2ccc(F)cc2)c(C)c1C | -1.23%
8 | c1ccc(C2c3[nH]c4ccccc4c3CCN2Cc2cccn2-c2cccnc2)nc1 (configuration not stated) | -0.81%
9 | CC(C)(C)C(=O)N1CCC[C@@]1(CO)C(=O)O | 1.03%
10 | C=CCn1c(P(C)(=O)O)nc2ccccc21 | 1.54% and 0.149%
11 | Cc1cc([N+](=O)[O-])nn1CCCC(=O)Nc1cccnc1Cl | 0.812%
12 | CC(C)N(C(=O)Cn1cc(SCC(=O)N2CCCC2)c2ccccc21)C(C)C | 1.35%
13 | C/C(CC(C)C)=N\Oc1nc(C)cc(C)n1 | 1.02%
14 | Cc1ccc2nc(SC(C)C(=O)NCc3ccco3)[nH]c2c1 (configuration not stated) | -0.614%
15 | Cc1cccc(C(=O)N2CCc3c([nH]c4ccccc34)C2CC(C)C)n1 (configuration not stated) | 1.18%
16 | COCCCNC(=O)C1CCC(CNS(=O)(=O)c2ccc(OC)cc2)CC1 (configuration not stated) | 1.04%
17 | O=C(CCc1ccccc1)Nc1ncc([N+](=O)[O-])s1 | 9.81%
18 | O=C(Nc1ccn(Cc2ccccc2)n1)c1cccc(F)c1 | 3.16%
19 | CCNc1nc(NCC)nc(N/N=C/c2ccc(O)c(OC)c2)n1 | 22.3%

Row | SMILES | activation (protection from cell death)
20 | COc1ccc(-n2c(C)nc3c(cnn3-c3ccccc3)c2=O)cc1 | -4.93%
21 | CC(C)CNC(=O)C(=O)NCc1ccccc1 | 1.96%
22 | CC(C)CCN1NC2(CCC(C)CC2)NC1=S (configuration not stated) | -1.55%
23 | Cc1nnsc1C(=O)Nc1cccc(Cl)c1C | 5.62%
24 | C/C(=N\N=C(N)N)c1ccc(Cl)cc1 | 2.76%
25 | Oc1ccccc1C=NC1CCCCC1N=Cc1ccccc1O (configuration not stated) | 0.233%
26 | CCOc1cc(CNCCN(C)C)c(Cl)cc1OCC(=O)NCCc1ccccc1 | -1.03%
27 | C=C(Cl)COC(=O)C1C2C=CC(C2)C1C(=O)O (configuration not stated) | -1.48%
28 | Cc1ccc(NC(=O)c2ccc(Oc3ncccn3)cc2)cc1 | -0.146%
29 | S=C(Nc1ccc(Br)cc1Cl)NC1CCN(Cc2ccccc2)CC1 | 1.9%
30 | Cc1c(CN2CCCCC2)c(O)n(CCO)c(=O)c1C#N | -0.121%
31 | COC(=O)c1ccc(Cc2ccccc2)o1 | 55.2% (active)
32 | CCc1cc(CNC(=O)CC2C(=O)NCCN2Cc2ccccc2C(F)(F)F)on1 (configuration not stated) | 1.76%
33 | O=C(Cc1cccc2ccccc12)NNC(=O)Nc1ccc(Cl)cc1 | 7.05%
34 | Oc1ccc(/C=N/Nc2ccc(C(F)(F)F)cn2)cc1O | 30.8%
35 | COc1ccc(OCc2cn3c(C)cc(C)nc3n2)cc1 | 1.17%
36 | CCCC(=O)n1nc(NCc2ccc(OC)cc2)nc1NCc1ccc(OC)cc1 | 2.21%
37 | CCOc1cccc(C(=O)Nc2cnn(Cc3ccccc3)c2)c1 | -1.07%
38 | O=C(CC1C(=O)NCCN1Cc1ccc(-c2ccccc2)cc1)NCc1ccncc1 (configuration not stated) | 0.134%

Row | SMILES | activation (protection from cell death)
39 | Cc1nnc(Nc2ccccc2F)s1 | 0.78%
40 | CCCCS(=O)c1snnc1C (configuration not stated) | -0.406%
41 | O=C(c1cccnc1)N(c1cc2sc(=O)oc2c2ccccc12)S(=O)(=O)c1ccccc1 | -6.46%
42 | O=C1CC(NNc2ccccc2)C(=O)N1c1cccc(Cl)c1 (configuration not stated) | -2.98%
43 | O=C(NC(=O)N1CCSCC1)c1c(Cl)cccc1Cl | 3.73%
44 | C=C1C2C[C@H](O)C(C)(C)[C@@]2(O)[C@H](O)C[C@]23C[C@@](C)(O)[C@H](CC[C@H]12)[C@H]3O (some centres not stated) | 1.07%
45 | COc1ccc(NC(=O)c2sccc2SCC#N)cc1 | -2.27%
46 | Cc1cccc(NC(=O)c2nc[nH]c2C(=O)NCC(=O)OCc2ccccc2)c1 | -9.45%
47 | O=C(O)c1n[nH]nc1-c1ccccc1 | -0.36%
48 | COc1cccc(C2c3[nH]c4ccccc4c3CCN2Cc2cccc(C)n2)c1 (configuration not stated) | 0.616%
49 | C=CCCN(Cc1ccccc1)S(=O)(=O)c1ccccc1Br | -2.9%
50 | O=C(Cc1ccccc1)N1N=C(c2ccncc2)CC1(O)C(F)(F)F (configuration not stated) | -1.22%
51 | CCOC(=O)CN(C(=O)COc1nc(-c2ccccc2)cc(C)c1C#N)c1ccc(F)cc1 | 0.588%
52 | C=CCNc1nc(N)c(C(=C(C#N)C#N)c2ccccc2)s1 | -6.24%
53 | CCOC(=O)/C=c1\s/c(=C\c2ccc(C#N)cc2)c(=O)n1CC(=O)Nc1cccc(C)c1C | 0.5%
54 | O=C(CCCOc1ccc(Cl)cc1Cl)NNC(=O)C1CCC1 | 3.99%
55 | Cc1cc(C(=O)COC(=O)C2CC2)c(C)n1-c1ccc(F)cc1 | -0.153%
56 | CCNc1ccc(C(=O)OCC(=O)N2c3ccccc3NC(=O)C2(C)C)cc1[N+](=O)[O-] | 1.58%
57 | CCCN(CC(=O)Nc1ccc(C(N)=O)cc1)CC(=O)Nc1ccccc1C | 8.38%
